# Laboratory results from the supplement of paper PMC10338343.
# ± gives the standard deviation.
# What was measured:
# [1] = test system: MILI (PIWIL2) piRISC loaded with L1MC piRNA (26 nt); test: pre-steady-state target cleavage rate (min^-1); guide: L1MC piRNA 5'p-UAACUAAAUACUAUGCAAGCUGUAGG; higher = faster piRNA-guided slicing of the target; conditions: auxiliary factor: 500 nM mouse GTSF1
# Outline: (§1)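 Sequencing of uncleaved targets, normalised to depth and to weakly complementary targets, was the readout of this Cleave-'n-Seq assay. A transcribed, DNA-blocked target RNA library (0.1 nM) was mixed with 1 nM active affinity-purified piRISC carrying one synthetic guide, with or without 500 nM GTSF1 partner protein, in HEPES–potassium acetate buffer at 33 °C for 0–8 or 0–960 min. Three trials were pooled, k3 was capped at 0.0001 min^-1, and a burst-and-steady-state fit gave the pre-steady-state cleavage rate.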
# [2] = test system: EfPiwi piRISC loaded with L1MC piRNA (26 nt); test: pre-steady-state target cleavage rate (min^-1); auxiliary factor: 500 nM Ephydatia muelleri Gtsf1; guide: L1MC piRNA 5'p-UAACUAAAUACUAUGCAAGCUGUAGG; MIWI and MILI are mouse PIWI proteins and EfPiwi is from a freshwater sponge; tags in brackets are library labels; higher = faster piRNA-guided slicing of the target
# Outline: as §1
Sequence,pre-steady-state target cleavage rate [1],pre-steady-state target cleavage rate [2]
UCCUGCUACAGCUUGCAUUGUAUUAAGUUA,0.215 ± 0.03,0.00572 ± 0.0028
UCCUGCUACAGCUUGCAUAGUAUAUAGUAA,0.0474 ± 0.018,0.00354 ± 0.0018
UCCUCCUACAGCUUGCAAAGUAUUUUGUUA,0.0808 ± 0.011,0.00453 ± 0.0028
UCCUCCUACAGCUAGCAUAGUAUUUACUUA,0.15 ± 0.022,0.00296 ± 0.0027
UCCUCCUACAGCUUGCAAAGUAUUUAGAAA,0.0823 ± 0.015,0.00344 ± 0.0017
UCCUGGAACAGCUUGCAUAGUAUUUAGAAA,0.0838 ± 0.015,0.00395 ± 0.0012
UCCUGCUACAGCUUGCAUAGUAUUUUCAUA,0.151 ± 0.044,0.00529 ± 0.0027
UCCUCCUACACCUUGCAUACUAUUUAGUUA,0.0962 ± 0.025,0.00578 ± 0.0029
UCCUGCAACAGCUUGCAUAGUAUUUAGAAA,0.138 ± 0.026,0.00432 ± 0.0016
UCCUGCUACAGCUUGCAUAGUAUAAAGAAA,0.0621 ± 0.021,0.00337 ± 0.0023
UCCUCCUACAGCUAGCAUAGAAUUUAGUUA,0.0602 ± 0.011,0.00325 ± 0.0019
UCCUGGAACACCUUGCAUAGUAUAUAGUUA,0.189 ± 0.033,0.0051 ± 0.0035
UCCUGGAACAGCUUGCACUAGUAUUUAGUUA,0.0388 ± 0.0091,0.00312 ± 0.0026
UCCUGGAACUGCUUGCAUAGUAUUUAGAUA,0.123 ± 0.023,0.00297 ± 0.002
UCCUCCUACAGCAUGCAUAGUAUUUAGAAA,0.211 ± 0.03,0.00473 ± 0.002
UCCUGCUAGAGCUUGCAUAGUAUUUAGAUA,0.117 ± 0.015,0.00536 ± 0.0018
UCCUGGAACACCUUGCAUACUAUUUAGUUA,0.0449 ± 0.0096,0.00273 ± 0.002
UCCUGCUACAGCUUGCAUAGAUUUUACAAA,0.00852 ± 0.0044,0.00292 ± 0.0018
UCCUGGAACAGCUUGCAUUGUAUUUUGUUA,0.102 ± 0.013,0.00509 ± 0.0026
UCCUCCUACUGCUUGCAUAGUAUUUAGAAA,0.0658 ± 0.017,0.00462 ± 0.0021
UCCUGGUACAGCUAGCAUAGUAUUUAGAUA,0.0905 ± 0.022,0.00618 ± 0.0029
UCCUCCUACAGCUUGCAUAGUAAAAACAAA,0.0836 ± 0.022,0.00389 ± 0.0036

Sequence,pre-steady-state target cleavage rate [1],pre-steady-state target cleavage rate [2]
UCCUCGAACAGCUUGCAUAGUAUUUACAAA,0.0992 ± 0.021,0.00433 ± 0.0025
UCCUCCUACAGCUUGCAUACUAUUUAGAUA,0.0353 ± 0.01,0.00315 ± 0.0027
UCCUGGAACAGGUUGCAUAGUAUUUAGAAA,0.163 ± 0.026,0.00261 ± 0.0017
UCCUGGAACAGCUUGCAUAGUAUUUACAAA,0.222 ± 0.048,0.00238 ± 0.0019
UCCUCCUACAGGUUGCAUAGAAUUUAGUUA,0.0405 ± 0.0092,0.0062 ± 0.0014
UCCUGCAUCAGCUUGCAUAGUAUUUACAAA,0.126 ± 0.025,0.00323 ± 0.0016
UCCUGGUUGUGCUUGCAUAGUAUUUAGAAA,0.0381 ± 0.013,0.00415 ± 0.0022
UCCUGCUUCAGCUUCCAUAGUAUUUAGUUA,0.0549 ± 0.018,0.00322 ± 0.0013
UCCUGGUACUGCUUGCAUAGUAUUUUCAAA,0.0112 ± 0.0064,0.00285 ± 0.0022
UCCUCCUACAGCUUGCAUACUAUUUAGUAA,0.0473 ± 0.012,0.00454 ± 0.0033
UCCUGCUACAGCUUGGAUAGUAAUUAGUUA,0.204 ± 0.021,0.00773 ± 0.0024
UCCUGCUACACCUUGCAUAGUAUUUACUUA,0.102 ± 0.034,0.00306 ± 0.003
UCCUCCUACAGCUUGCAUAGUUUUAAGUUA,0.0543 ± 0.012,0.00431 ± 0.0024
UCCUCCUACUGCUUGCAUAGUAUUUAGUAA,0.126 ± 0.017,0.00527 ± 0.0023
UCCUCCUACAGCUUGCAUAGUAUUUAGUCUA,0.154 ± 0.041,0.00459 ± 0.0018
UCCUCCUACUGCUUCCAUAGUAUUUAGUUA,0.0403 ± 0.0098,0.0043 ± 0.0018
UCCUGGAACAGCUUGCAUAGUAUUUCAGUUA,0.131 ± 0.028,0.00308 ± 0.0026
UCCUGGUACUCCUUGCAUAGUAUUUAGAAA,0.0265 ± 0.01,0.00304 ± 0.0022
UCCUGGAACAGCUUGCAUAGUAUUAAGAUA,0.0769 ± 0.019,0.00257 ± 0.0022
UCCUGCUACAGCUUGCAUAGUAAUUACAAA,0.0901 ± 0.029,0.00259 ± 0.0018
UCCUGGUACAGCUUGCAUAGUAUUUUGUAA,0.03 ± 0.0099,0.00379 ± 0.0027
UCCUGGAUGAGCUUGCUUAGUAUUUAGAUA,0.128 ± 0.02,0.00382 ± 0.0029

Sequence,pre-steady-state target cleavage rate [1],pre-steady-state target cleavage rate [2]
UCCUGCUACAGCUUGCAUAGUAAAAAGUUA,0.214 ± 0.036,0.00305 ± 0.0016
UCCUGGAUCAGCAUGCAUAGUAUUUAGAUA,0.149 ± 0.017,0.0044 ± 0.0024
UCCUGGAACAGCUUCCAUAGUAUUUAGUUA,0.0612 ± 0.017,0.00225 ± 0.0021
UCCUGCUACAGCUUGGAUAGUAUUUAGAAA,0.0121 ± 0.0049,0.00242 ± 0.0021
UCCUGCUACAGCUUGCAUAGCAUUUAGUUA,0.141 ± 0.022,0.00521 ± 0.0016
UCCUGGAUCUCCUUGCAUAGUAUUUAGAAA,0.192 ± 0.031,0.00628 ± 0.0051
UCCUGCUACAGCUAGCAUAGAAUUUAGUUA,0.0821 ± 0.018,0.00327 ± 0.0022
UCCUGCUACAGCUUGCUUAGUAUUAAGUUA,0.179 ± 0.026,0.00988 ± 0.0037
UCCUGGAACAGCUUGCGAUAGUAUUUAGUUA,0.00418 ± 0.0033,0.00523 ± 0.0018
UCCUGGAACAGCUUGCAUAGUAAUUUGUUA,0.0687 ± 0.013,0.0032 ± 0.002
UCCUCCUAGAGCUUGCAUAGUAUUAAGUUA,0.279 ± 0.035,0.00604 ± 0.0026
UCCUGCUUGAGCUUGCAUAGUAUUUACAAA,0.0564 ± 0.017,0.00279 ± 0.0023
UCCUGGAUCAGCUUGCAUAGUAAUUACUUA,0.0264 ± 0.0065,0.00233 ± 0.0022
UCCUGGUACUGCUUGCAUAGUAUUUAGAUA,0.0302 ± 0.014,0.00378 ± 0.0019
UCCUCGUACAGCUUGCAUAGUAUUUAGAAA,0.131 ± 0.024,0.00711 ± 0.0033
UCCUGGAUGAGCUUGCAAAGUAUUUAGAAA,0.0447 ± 0.013,0.00395 ± 0.0031
UCCUGGAACAGCUUGCAUAGUUAUUAGUAA,0.0204 ± 0.0084,0.00454 ± 0.0037
UCCUGGAACAGCUUGCAAAGUAUUUAGAAA,0.166 ± 0.038,0.00418 ± 0.002
UCCUGCUACAGCUUCCAUAGUAUUUAGUAA,0.0172 ± 0.0082,0.00255 ± 0.0016
UCCUGGAUCAGCAUCCAUAGUAUUUAGUUA,0.103 ± 0.022,0.00269 ± 0.0023
